The results in this text go back to PubChem BioAssay (NCATS).

Where “and” joins values, the source holds several entries; their conditions need not be identical. Identical values can stand only once. Unmarked numbers belong to inactive results. Results filed as inconclusive are left out. Calls of active or inactive are those of the source. Unless noted, the call rests on the fitted dose curve; in most records, active means well fitted curve in the direction sought with a large enough effect; inconclusive means small, poorly fitted or top-dose-only effect, or another doubt; inactive means no such curve, though single readings can be large; an effect the other way counts as inactive or inconclusive. Some results are limits rather than exact numbers.

For experiment [1], the target named is Glucocorticoid receptor (Homo sapiens) (UniProt P04150). Briefly: GR-GFP Redistribution (AID 450;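 active means compounds whose dose series gives a full or clear partial fitted curve of increased nuclear translocation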; further: potency means the concentration at half of the fitted maximal effect). Conditions: U2OS GR-GFP nuclear translocation, laser cytometry, 2 h.
Experiment [2] shares this target. In words: GR-EFC Redistribution (AID 451; calls by dose curve; further: potency means the concentration at half of the fitted maximal effect). Conditions: CHO-K1 GR-EFC translocation, beta-gal luminescence, 2 h. Summed up:
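CHO-K1 cells stably expressing nuclear-localized β-gal enzyme acceptor and GR fused C-terminally to the enzyme donor fragment; ligand-driven nuclear translocation restores β-gal by complementation. Compounds titrated up to 46 uM final, 2 h at 37 °C; luminescence read.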

The target in experiment [3] is Mitogen-activated protein kinase 10 (Mus musculus) (UniProt Q61831). Briefly: JNK3 AlphaScreen Assay (AID 530; active means well fitted curve in either direction with a large enough effect, not every such curve was filed as active;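 further: kinase came from lysate of stimulated human HepG2 cells; signal reports phosphorylation of biotinylated GST-cJun 1-79 at Ser73 with 10 µM ATP; on the % scale 0 is the no-effect control and ±100 the full control effect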). Conditions: JNK3 lysate, c-Jun phosphorylation; series mostly up to 57.1 µM. Summed up:
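JNK3 came from HepG2 lysates pre-activated with IL-1beta and TNF-alpha and phosphorylated biotinylated GST-cJun (1-79) at 10 uM ATP, pH 7.6, room temperature. Compounds were titrated. AlphaScreen signal used anti-phospho-cJun (Ser73) antibody.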
A general note: In Alpha technology, singlet oxygen from a donor bead excites a nearby acceptor bead.

In experiment [4] the target is 3',5'-cyclic-AMP phosphodiesterase 4B (Homo sapiens) (UniProt Q07343). In words: qHTS Assay for Inhibitors of PDE-IV (AID 607; active means well fitted activation curve with a large enough effect in the main read-out, with a control signal flat, not every such curve was filed as active; further: % of control where 0% means no effect). The following applies: HEK293 ACTOne CNG channel cells, membrane potential fluorescence; series mostly up to 22.9 µM. Summed up: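 ACTOne HEK293 cells carry a modified cAMP-gated CNG channel and express endogenous PDE4; plated 1000 cells/well, compounds up to 22.9 uM final. Membrane-potential dye fluorescence (ex 535/em 590) was read; parental cells received 10 uM forskolin + 100 uM RO 20-1724.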
For orientation: In qHTS, concentration-response curves come from the screen itself.

Experiment [5] can be described thus: Cell Viability - N2a (AID 540).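 Further: plate controls were DMSO alone for no effect and tamoxifen control for full effect; nearly all actives have a fitted effect of over 45% in size.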 The following applies: N2a mouse neuroblastoma cell viability; activity change, negative = cytotoxicity: at 92.2 µM (top of the series). In short, it runs like this: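 Mouse neuroblastoma N2a cells (1500/well) were preincubated 5 hr at 37 °C, then exposed to compounds for 40 hr at 37 °C in complete medium. Viability was read as intracellular ATP by CellTiter-Glo luminescence; AC50 from Hill fits.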

A short description of experiment [6]: Cell Viability - NIH 3T3 (AID 541). Further: nearly all actives have a fitted effect of over 25% in size. Further: potency means the concentration at half of the fitted maximal effect.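 On activity change, negative = cytotoxicity: plate controls were DMSO alone for no effect and tamoxifen positive control for full effect.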 Conditions: NIH 3T3 cell viability, qHTS; activity change, negative = cytotoxicity: at 92.2 µM (top of the series). In short, it runs like this:
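NIH 3T3 mouse embryo fibroblasts (1000 cells/well) were plated in complete medium and treated with compound for 40 hr at 37 °C. Viability was read as intracellular ATP by CellTiter-Glo luminescence; AC50 values came from Hill-equation fits of concentration-response data.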

Experiment [7] can be described thus: Cell Viability - HUV-EC-C (AID 542). Further: on the % scale 0 is the no-effect control and ±100 the full control effect; nearly all actives have a fitted effect of over 35% in size. The following applies: HUV-EC-C endothelial cell viability, qHTS; series mostly up to 92.2 µM. In short, it runs like this:
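HUV-EC-C normal human vascular endothelial cells, 1000 cells/well, pre-incubated 5 hr at 37 °C, then exposed to compounds for 40 hr at 37 °C in complete medium. Viability measured as intracellular ATP by CellTiter-Glo luminescence; AC50 from Hill fits.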

The nature of experiment [8]: Cell Viability - H-4-II-E (AID 543). Further: nearly all actives have a fitted effect of over 35% in size. Further: potency means the concentration at half of the fitted maximal effect. Conditions: H-4-II-E rat hepatoma viability; series mostly up to 92.2 µM. Summed up: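 Rat hepatoma H-4-II-E cells (1500/well) were plated, incubated 5 hr at 37 °C, then exposed to compounds for 40 hr at 37 °C. Cellular ATP was read by CellTiter-Glo luminescence; AC50 came from Hill-equation fits of concentration-response data.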

A short description of experiment [9]: Cell Viability - Renal Proximal Tubule (AID 545). Further: nearly all actives have a fitted effect of over 40% in size. Conditions: renal proximal tubule cells viability, primary cells of rat origin; series mostly up to 91.7 µM. Summed up:
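Rat renal proximal tubule primary cells, 1000/well, exposed to compounds for 40 hr at 37 °C in complete medium; cellular ATP read by CellTiter-Glo luminescence. AC50 from concentration-response fitted with standard Hill equation.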

The nature of experiment [10]: Cell Viability - Mesenchymal (AID 546).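 Further: cells exposed to compound for 40 hours before reading.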 Conditions: mesenchymal cells viability, qHTS; series mostly up to 91.7 µM. Summed up: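 Normal human renal glomerulus-derived kidney mesenchymal cells, 1000 per well in complete medium, were treated with compounds for 40 hr at 37 °C. Viability was read as intracellular ATP by CellTiter-Glo luminescence; AC50 values came from Hill-equation fits of qHTS concentration-response data.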

Experiment [11] in a line: Cellular Toxicity (caspase-3) HepG2 (AID 654).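 Further: cells exposed to compound for 16 hours before reading; 0% = DMSO alone and 100% = caspase signal from 100 µM tamoxifen.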 The following applies: HepG2 caspase-3 activation, luminescence, 0% = DMSO only, 100% = tamoxifen; series mostly up to 92.2 µM. In short, it runs like this:
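HepG2 cells (1500/well) in complete medium were treated with compounds for 16 hr at 37 °C. Caspase-3/7 activity was then read as luminescence from peptide-aminoluciferin cleavage. AC50 came from Hill fits, normalized to DMSO and 100 uM tamoxifen.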

Experiment [12] in a line: Cellular Toxicity (caspase-3) Jurkat (AID 655).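 Further: cells exposed to compound for 16 h at 37 °C before reading.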 Conditions: Jurkat caspase-3 activation, luminescence; series mostly up to 92.2 µM. In short, it runs like this: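 Jurkat cells (5000/well) in complete medium exposed 16 h at 37 C; caspase-3/7 activity read by Caspase-Glo luminescence after 20 min at room temperature. Normalized to DMSO and 100 uM tamoxifen; AC50 from Hill fits.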

Experiment [13] is described as follows: Cellular Toxicity (caspase-3) HUV-EC-C (AID 656). The following applies: HUV-EC-C cells, caspase-3 activation (apoptosis), vehicle = 0, 100 µM tamoxifen = 100%; series mostly up to 92.2 µM. In short, it runs like this: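 HUV-EC-C cells (1000/well) in complete medium, compound-treated 16 h at 37 °C; caspase-3/7 activity read by Caspase-Glo 3/7 luminescence. Normalized to DMSO (basal) and 100 uM tamoxifen (100%); AC50 from Hill-equation concentration-response fits.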

Experiment [14] can be described thus: Cellular Toxicity (caspase-3) SHSY5Y (AID 657). Conditions: SH-SY5Y caspase-3 activation, DMSO zero, 10 µM staurosporine = 100%; series mostly up to 91.7 µM. In short, it runs like this:
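SH-SY5Y human neuroblastoma cells, 1500/well, exposed to compound for 16 hours at 37 °C in complete medium. Caspase-3/7 activity read by Caspase-Glo luminescence after 1 hr at room temperature, normalized to DMSO and 10 uM staurosporine; AC50 from Hill fit.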

Experiment [15] can be described thus: Cellular Toxicity (caspase-3) BJ (AID 658). The following applies: BJ fibroblasts, luminescence, normalized: DMSO 0%, staurosporine 100%; series mostly up to 91.7 µM. Summed up: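 Luminescent aminoluciferin-substrate cleavage reports caspase 3/7 activity in normal human BJ fibroblasts after 16 hr compound exposure at 37 °C. Normalized to DMSO (basal) and 10 uM staurosporine (100%); AC50 from Hill fit of concentration-response.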

A short description of experiment [16]: Cellular Toxicity (caspase-3) Mesangial (AID 660).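 Further: cells exposed to compound for 16 h before the caspase read.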 Conditions: mesangial cells, normalized: DMSO 0%, 100 µM tamoxifen 100%; series mostly up to 91.7 µM. Summed up:
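Human renal glomerular mesangial cells (1000/well) were treated with compounds for 16 h at 37 °C in complete medium, then caspase 3/7 activity was read by Caspase-Glo luminescence. Data were normalized to DMSO and 100 uM tamoxifen; AC50 from Hill fits.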

Experiment [17] can be described thus: Cellular Toxicity (caspase-3) H-4-II-E (AID 663).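 Further: cells exposed to compound for 16 hr before readout.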 The following applies: H-4-II-E rat hepatoma, scaled: DMSO 0%, 100 µM tamoxifen 100%; series mostly up to 92.2 µM. In short, it runs like this: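 Luminescence from caspase-cleaved aminoluciferin substrate, read 20 min after reagent addition, reports caspase 3/7 activation in rat H-4-II-E cells after 16 hr compound exposure. Normalized to DMSO (basal) and 100 uM tamoxifen (100%); AC50 from Hill fits.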

Experiment [18] in a line: Cellular Toxicity (caspase-3) Hek293 (AID 664).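 Further: cells exposed to compound for 16 h at 37 °C before readout.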 The following applies: HEK293 caspase-3 activation; caspase-3 activation: at 92.2 µM (top of the series), DMSO = 0%, 100 µM tamoxifen = 100%. Summed up:
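HEK293 cells were exposed to compounds in complete medium for 16 hr at 37 °C, then caspase-3/7 activity was read by Caspase-Glo 3/7 luminescence after 20 min at room temperature. Data normalized to DMSO and 100 uM tamoxifen; AC50 from Hill fits.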

A short description of experiment [19]: Cellular Toxicity (caspase-3) N2a (AID 665).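 Further: compound exposure lasted 16 h at 37 °C before readout.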 The following applies: N2a cells, luminescence, normalized: DMSO 0%, 10 µM staurosporine 100%; series mostly up to 92.2 µM. Summed up:
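Mouse N2a neuroblastoma cells (1500/well) were treated with compounds for 16 h at 37 °C, then caspase-3/7 activity was read by Caspase-Glo luminescence after 1 h at room temperature. Data were normalized to DMSO and 10 uM staurosporine; AC50 from Hill fits.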

A short description of experiment [20]: Cell Viability - SH-SY5Y (AID 544). Further: nearly all actives have a fitted effect of over 55% in size. Further: potency means the concentration at half of the fitted maximal effect. Conditions: SH-SY5Y neuroblastoma cell viability; viability change, negative = cytotoxic: at 92.2 µM (top of the series). Summed up: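 Human neuroblastoma SH-SY5Y cells (1500/well) in complete medium were exposed to compounds for 40 hr at 37 °C; intracellular ATP was then quantified by CellTiter-Glo luminescence after 20 min at room temperature. AC50 came from Hill-equation concentration-response fits.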

Chain of 3',5'-cyclic-AMP phosphodiesterase 4B (Homo sapiens) (Q07343 whole entry, looked up): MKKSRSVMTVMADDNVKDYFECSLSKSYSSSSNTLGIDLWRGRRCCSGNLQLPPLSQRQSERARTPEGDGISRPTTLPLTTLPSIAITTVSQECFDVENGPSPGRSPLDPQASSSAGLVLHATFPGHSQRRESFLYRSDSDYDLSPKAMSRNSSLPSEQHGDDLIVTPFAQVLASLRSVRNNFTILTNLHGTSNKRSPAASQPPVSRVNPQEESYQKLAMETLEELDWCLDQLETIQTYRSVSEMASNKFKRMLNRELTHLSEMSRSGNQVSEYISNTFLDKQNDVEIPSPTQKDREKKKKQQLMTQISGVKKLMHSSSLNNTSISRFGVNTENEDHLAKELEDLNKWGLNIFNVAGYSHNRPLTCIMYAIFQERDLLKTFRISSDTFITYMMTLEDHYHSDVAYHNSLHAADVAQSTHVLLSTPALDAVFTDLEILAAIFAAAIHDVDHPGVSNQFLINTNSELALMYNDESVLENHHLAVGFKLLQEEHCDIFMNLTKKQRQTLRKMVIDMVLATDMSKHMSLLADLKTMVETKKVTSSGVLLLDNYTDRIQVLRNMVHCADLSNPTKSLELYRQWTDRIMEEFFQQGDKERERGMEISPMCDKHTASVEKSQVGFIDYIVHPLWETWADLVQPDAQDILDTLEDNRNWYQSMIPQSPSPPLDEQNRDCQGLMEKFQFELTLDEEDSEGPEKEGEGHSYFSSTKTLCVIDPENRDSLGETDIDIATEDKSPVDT
Chain of Glucocorticoid receptor (Homo sapiens) (P04150 whole entry, looked up): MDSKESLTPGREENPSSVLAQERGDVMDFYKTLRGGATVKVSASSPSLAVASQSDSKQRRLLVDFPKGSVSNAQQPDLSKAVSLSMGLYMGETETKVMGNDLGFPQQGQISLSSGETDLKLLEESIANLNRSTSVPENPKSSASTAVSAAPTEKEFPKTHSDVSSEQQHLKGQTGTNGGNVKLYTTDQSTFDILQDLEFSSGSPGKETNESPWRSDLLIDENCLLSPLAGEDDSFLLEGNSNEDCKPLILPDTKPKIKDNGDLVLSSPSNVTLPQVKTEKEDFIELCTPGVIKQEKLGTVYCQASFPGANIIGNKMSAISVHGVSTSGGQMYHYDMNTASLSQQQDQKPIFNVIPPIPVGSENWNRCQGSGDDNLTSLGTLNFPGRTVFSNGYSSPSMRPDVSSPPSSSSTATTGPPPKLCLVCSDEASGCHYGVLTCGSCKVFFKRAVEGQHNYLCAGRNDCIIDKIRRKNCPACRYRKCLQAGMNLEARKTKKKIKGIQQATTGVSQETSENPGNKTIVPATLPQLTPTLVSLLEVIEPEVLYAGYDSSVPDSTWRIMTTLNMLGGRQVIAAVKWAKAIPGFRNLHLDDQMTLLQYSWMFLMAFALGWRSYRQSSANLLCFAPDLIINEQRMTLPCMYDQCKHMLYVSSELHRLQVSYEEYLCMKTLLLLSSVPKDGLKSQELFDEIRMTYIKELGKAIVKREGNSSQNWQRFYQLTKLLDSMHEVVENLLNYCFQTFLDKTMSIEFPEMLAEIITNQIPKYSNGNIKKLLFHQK

In the case of `CN(C)c1nc(N(C)C)nc(N(C)C)n1`, the Potency in experiment [1] is > 46 µM and > 20.6 µM; in [2] it was > 46 µM and > 20.6 µM. Further, the call in experiment [3] was inactive. In addition, the Potency result in experiment [4] was “inactive”.
Consider `Clc1ccc2c(c1)C(N1CCNCC1)=Nc1ccccc1O2`, for which the Potency in experiment [2] was > 46 µM and > 20.6 µM. The molecule was classed as inactive in [3]. In addition, the Potency entry in experiment [4] is “inactive”.
Turning to `N[C@@H](Cc1c[nH]c2ccc(O)cc12)C(=O)O`, the Potency in experiment [1] and in experiment [2] was over 46 µM throughout. Further, the call in experiment [3], in experiment [7], in [10], in [11], in experiment [13] and in experiment [14] was inactive. Besides, the result in [15], in experiment [16], in experiment [17] and in experiment [19] was inactive. The activity change, negative = cytotoxicity in [5] is -0.161%. For the same molecule, the Potency result in experiment [6], in [8], in [9], in experiment [4], in experiment [12] and in [18] was “inactive” each time.
As for `CNCCCC12CCC(c3ccccc31)c1ccccc12`, the Potency is > 46 µM and > 20.6 µM in experiment [1]; > 46 µM and > 20.6 µM in experiment [2]. For the same molecule, the molecule was classed as inactive in experiment [3]. In addition, the Potency entry in [4] is “inactive”.
For `COc1ccc2c(c1)c(CC(=O)O)c(C)n2C(=O)c1ccc(Cl)cc1`, in [2], the Potency is > 46 µM and > 20.6 µM. In addition, the molecule was classed as inactive in experiment [3], in experiment [7], in [10], in [11], in [13] and in experiment [14]. For the same molecule, the outcome in experiment [15], in experiment [16], in experiment [17] and in [19] was inactive. Besides, the activity change, negative = cytotoxicity in [5] is 0.758%. Further, the Potency result in experiment [6], in experiment [8], in experiment [20], in [9], in experiment [4] and in experiment [12] was “inactive” throughout. Besides, in experiment [18], the Potency entry was “inactive”.
For `O=c1[nH]cc(F)c(=O)[nH]1`, the Potency in [2] is over 46 µM; in [6], 0.316 µM (active); in [8], 0.631 µM (active); in [20], 15.8 µM (active). The result in experiment [3], in experiment [7], in experiment [10], in experiment [11], in experiment [13] and in [14] was inactive. Further, the outcome in [15], in experiment [16], in experiment [17] and in [19] was inactive. For the same molecule, the activity change, negative = cytotoxicity in experiment [5] is -18.1%. Further, the Potency result in experiment [4], in experiment [12] and in experiment [18] was “inactive” each time.
Take `CN1CCC(=C2c3ccccc3C=Cc3ccccc32)CC1`: the Potency in experiment [2] is > 46 µM and > 20.6 µM. Moreover, in [3], the result was inactive.
With `Clc1ccccc1C(c1ccccc1)(c1ccccc1)n1ccnc1`, in experiment [2], the Potency was > 46 µM and > 20.6 µM. Moreover, in experiment [3], the call was inactive. The Potency result in experiment [4] is “inactive”.
As to `COc1ccc2[nH]cc(CCNC(C)=O)c2c1`, in experiment [2], the Potency was > 46 µM and > 20.6 µM. Moreover, the molecule was called inactive in experiment [3], in experiment [7], in experiment [10], in experiment [11], in [13] and in experiment [14]. Also, the outcome in experiment [15], in experiment [16], in experiment [17] and in [19] was inactive. Also, in experiment [5], the activity change, negative = cytotoxicity was -15.6% and 3.75%. Further, the Potency result in experiment [6], in experiment [8], in [20], in experiment [9], in experiment [4] and in experiment [12] was “inactive” throughout. For the same molecule, the Potency entry in experiment [18] is “inactive”.
`CC(C)NCC(O)COc1ccc(CCOCC2CC2)cc1` (stereo not given): in experiment [1], the Potency was over 20.6 µM.
Consider `Cc1cn([C@H]2C[C@H](N=[N+]=[N-])[C@@H](CO)O2)c(=O)[nH]c1=O`, for which the Potency in [1] was over 20.6 µM. For the same molecule, the result in experiment [3], in experiment [7], in experiment [10], in experiment [11], in experiment [13] and in [14] was inactive. Also, the outcome in [15], in [16], in experiment [17] and in [19] was inactive. Besides, the activity change, negative = cytotoxicity in [5] was -7.33%. Also, the Potency entry in experiment [6], in experiment [8], in experiment [20], in experiment [9], in [12] and in experiment [18] was “inactive” each time.
